Experimental data published in PubChem BioAssay AID1159580 (chemical genetic matrix, 2015).
Hit rate of the full screen: of about 5,500 compounds, about 2,000 (36%) were called active. Inconclusive results (about 18%) are left out. Cut-off read from the data, not from the text of the source: active = normalized growth mostly below about 0.91 (no sharp cut-off); inconclusive = no clear call, values can overlap the other calls; inactive = mostly above about 0.92. The list shows a part of the results.

Test: chemical genetic growth profiling, strain panel (AID 1159580);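 note: tested at 20 µM; growth read once vehicle control cultures reached saturation at 30 °C; 1 = growth at the plate median or of vehicle wells; lower values mean less growth of the strain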
Details: growth OD

Measured: normalized growth

CC(C)C1CCC(C(=O)N[C@@H](Cc2ccccc2)C(=O)O)CC1 (some centres not stated)
inactive: S. cerevisiae deletion strains, locus YJR075W, strain HOC1, active compounds read low 0.992 | S. cerevisiae deletion strains, locus YKL009W, strain mrt4, active compounds read low 0.963 | S. cerevisiae deletion strains, locus YKL068W, active compounds read low 1 | S. cerevisiae deletion strains, locus YKL085W, strain MDH1 (second series), active compounds read low 1 | S. cerevisiae deletion strains, locus YKL085W, strain MDH1, active compounds read low 1 | S. cerevisiae deletion strains, locus YKL160W, strain elf1, active compounds read low 0.971 | S. cerevisiae deletion strains, locus YKL190W, strain CNB1, active compounds read low 0.976 | S. cerevisiae deletion strains, locus YKR001C, strain vps1, active compounds read low 1.04 | S. cerevisiae deletion strains, locus YKR026C, strain gcn3, active compounds read low 0.974 | S. cerevisiae deletion strains, locus YKR091W, strain srl3, active compounds read low 0.978 | S. cerevisiae deletion strains, locus YLL001W, strain dnm1, active compounds read low 0.957 | S. cerevisiae deletion strains, locus YLL026W, active compounds read low 0.981 | S. cerevisiae deletion strains, locus YLL041C, strain sdh2, active compounds read low 0.961 | S. cerevisiae deletion strains, locus YLR027C, strain aat2, active compounds read low 0.985 | S. cerevisiae deletion strains, locus YLR039C, strain RIC1, active compounds read low 0.969 | S. cerevisiae deletion strains, locus YLR058C, strain SHM2, active compounds read low 1 | S. cerevisiae deletion strains, locus YLR102C, strain apc9, active compounds read low 0.999 | S. cerevisiae deletion strains, locus YLR113W, strain HOG1, active compounds read low 1.02 | S. cerevisiae deletion strains, locus YLR221C, strain rsa3, active compounds read low 0.987 | S. cerevisiae deletion strains, locus YLR258W, strain gsy2, active compounds read low 0.987 | S. cerevisiae deletion strains, locus YLR262C, strain YPT6 (second series), active compounds read low 0.955 | S. cerevisiae deletion strains, locus YLR262C, strain YPT6, active compounds read low 0.964 | S. cerevisiae deletion strains, locus YLR268W, strain sec22, active compounds read low 1.01 | S. cerevisiae deletion strains, locus YLR320W, strain mms22, active compounds read low 0.979 | S. cerevisiae deletion strains, locus YLR330W, strain CHS5, active compounds read low 1 | S. cerevisiae deletion strains, locus YLR342W, strain FKS1 (second series), active compounds read low 0.965 | S. cerevisiae deletion strains, locus YLR342W, strain FKS1, active compounds read low 0.979 | S. cerevisiae deletion strains, locus YLR357W, strain rsc2, active compounds read low 0.971 | S. cerevisiae deletion strains, locus YLR370C, strain arc18, active compounds read low 0.959 | S. cerevisiae deletion strains, locus YLR371W, strain rom2, active compounds read low 1.01 | S. cerevisiae deletion strains, locus YLR384C, strain iki3, active compounds read low 0.965 | S. cerevisiae deletion strains, locus YLR418C, strain cdc73, active compounds read low 1.05 | S. cerevisiae deletion strains, locus YML016C, strain PPZ1, active compounds read low 1 | S. cerevisiae deletion strains, locus YML032C, strain rad52, active compounds read low 1.02 | S. cerevisiae deletion strains, locus YML120C, strain ndi1, active compounds read low 0.97 | S. cerevisiae deletion strains, locus YML124C, strain tub3, active compounds read low 1.02 | S. cerevisiae deletion strains, locus YMR058W, strain fet3, active compounds read low 0.98 | S. cerevisiae deletion strains, locus YMR078C, strain ctf18, active compounds read low 1.02 | S. cerevisiae deletion strains, locus YMR125W, strain sto1, active compounds read low 0.966 | S. cerevisiae deletion strains, locus YMR129W, active compounds read low 0.977 | S. cerevisiae deletion strains, locus YMR205C, strain PFK2, active compounds read low 0.967 | S. cerevisiae deletion strains, locus YMR223W, strain ubp8, active compounds read low 1.02 | S. cerevisiae deletion strains, locus YMR231W, strain pep5, active compounds read low 0.971 | S. cerevisiae deletion strains, locus YMR263W, strain SAP30, active compounds read low 0.974 | S. cerevisiae deletion strains, locus YMR307W, strain GAS1, active compounds read low 0.998 | S. cerevisiae deletion strains, locus YNL067W, strain RPL9B, active compounds read low 0.999 | S. cerevisiae deletion strains, locus YNL071W, strain lat1, active compounds read low 0.979 | S. cerevisiae deletion strains, locus YNL128W, strain TEP1, active compounds read low 0.971 | S. cerevisiae deletion strains, locus YNL153C, strain GIM3, active compounds read low 1 | S. cerevisiae deletion strains, locus YNL183C, strain NPR1, active compounds read low 0.955 | S. cerevisiae deletion strains, locus YNL209W, strain ssb2, active compounds read low 0.963 | S. cerevisiae deletion strains, locus YNL233W, strain BNI4, active compounds read low 1.01 | S. cerevisiae deletion strains, locus YNL248C, strain rpa49, active compounds read low 0.976 | S. cerevisiae deletion strains, locus YNL250W, strain rad50, active compounds read low 1.01 | S. cerevisiae deletion strains, locus YNL271C, strain bni1, active compounds read low 1.01 | S. cerevisiae deletion strains, locus YNL298W, strain CLA4, active compounds read low 1.01 | S. cerevisiae deletion strains, locus YNL307C, strain MCK1, active compounds read low 1.03 | S. cerevisiae deletion strains, locus YNL322C, strain KRE1 (second series), active compounds read low 0.992 | S. cerevisiae deletion strains, locus YNL322C, strain KRE1, active compounds read low 0.998 | S. cerevisiae deletion strains, locus YNR049C, strain mso1, active compounds read low 0.975 | S. cerevisiae deletion strains, locus YNR052C, strain pop2, active compounds read low 1.01 | S. cerevisiae deletion strains, locus YOL006C, strain TOP1, active compounds read low 1.03 | S. cerevisiae deletion strains, locus YOL012C, strain htz1 1.07 | S. cerevisiae deletion strains, locus YOL147C, strain pex11, active compounds read low 1.02 | S. cerevisiae deletion strains, locus YOR001W, strain rrp6, active compounds read low 0.967 | S. cerevisiae deletion strains, locus YOR061W, strain CKA2, active compounds read low 1 | S. cerevisiae deletion strains, locus YOR069W, strain VPS5, active compounds read low 0.994 | S. cerevisiae deletion strains, locus YOR070C, strain gyp1, active compounds read low 0.974 | S. cerevisiae deletion strains, locus YOR080W, strain dia2, active compounds read low 0.977 | S. cerevisiae deletion strains, locus YOR083W, strain WHI5, active compounds read low 0.984 | S. cerevisiae deletion strains, locus YOR106W, strain vam3, active compounds read low 0.981 | S. cerevisiae deletion strains, locus YOR136W, strain idh2, active compounds read low 1.02 | S. cerevisiae deletion strains, locus YOR144C, strain elg1, active compounds read low 1.01 | S. cerevisiae deletion strains, locus YOR184W, strain ser1, active compounds read low 1 | S. cerevisiae deletion strains, locus YOR231W, strain MKK1, active compounds read low 0.966 | S. cerevisiae deletion strains, locus YOR265W, strain rbl2, active compounds read low 0.975 | S. cerevisiae deletion strains, locus YOR270C, strain vph1, active compounds read low 0.949 | S. cerevisiae deletion strains, locus YOR290C, strain snf2, active compounds read low 0.962 | S. cerevisiae deletion strains, locus YOR316C, strain cot1, active compounds read low 1 | S. cerevisiae deletion strains, locus YPL051W, strain arl3, active compounds read low 0.976 | S. cerevisiae deletion strains, locus YPL055C, strain LGE1, active compounds read low 0.996 | S. cerevisiae deletion strains, locus YPL078C, strain atp4, active compounds read low 0.974 | S. cerevisiae deletion strains, locus YPL106C, strain sse1, active compounds read low 0.96 | S. cerevisiae deletion strains, locus YPL240C, strain hsp82, active compounds read low 0.981 | S. cerevisiae deletion strains, locus YPL241C, strain CIN2, active compounds read low 0.983 | S. cerevisiae deletion strains, locus YPL256C, strain CLN2, active compounds read low 0.982 | S. cerevisiae deletion strains, locus YPR119W, strain clb2, active compounds read low 1.01 | S. cerevisiae deletion strains, locus YPR141C, strain kar3, active compounds read low 1.02 | S. cerevisiae deletion strains, locus YPR163C, strain tif3, active compounds read low 1.02 | S. cerevisiae deletion strains, locus YPR167C, strain met16, active compounds read low 1.01 | S. cerevisiae deletion strains, strain wtn01, active compounds read low 1 | S. cerevisiae strains, strain wild type, active compounds read low 0.986
